Assays:
Experiment in all cases: DAPPL (digital affinity profiling via proximity ligation, sequencing); 10 mM Tris-HCl pH 7.5, 50 mM NaCl, 1 mM DTT, 4% glycerol, room temperature, 30 min; GST-TFs on glutathione beads, 16-mer random dsDNA library, 0.1% formaldehyde crosslink after washing; high values mean tight binding
FEV = biological target: T1, FEV (Homo sapiens, UniProt Q99581 1-238); conditions: protein: recombinant; tags: N-terminal GST; dsDNA, one strand shown
T1 sequence: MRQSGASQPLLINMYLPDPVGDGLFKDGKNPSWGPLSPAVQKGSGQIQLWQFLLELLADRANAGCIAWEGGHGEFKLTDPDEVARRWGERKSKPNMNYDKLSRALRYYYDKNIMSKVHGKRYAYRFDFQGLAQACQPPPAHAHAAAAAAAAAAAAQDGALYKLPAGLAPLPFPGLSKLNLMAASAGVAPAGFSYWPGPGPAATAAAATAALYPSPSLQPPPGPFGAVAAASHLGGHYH
Outline: (§1)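 Binding signal is each hexamer's read frequency for a factor divided by its frequency in the tag-only sample. The factors were GST-fused human transcription factors from yeast, captured on glutathione beads, DNA-barcoded and pooled with that sample. Pools were incubated with 200 nmole of a random double-stranded 16-mer DNA library in Tris/NaCl/DTT/glycerol buffer at room temperature for 30 min, then washed, crosslinked with 0.1% formaldehyde, proximity-ligated with BsaI/T4 ligase (1 h, 37 °C), PCR-amplified and sequenced on an Illumina NextSeq500.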

ETV5 = ETV5 (Homo sapiens, UniProt P41161 1-510); conditions: protein: recombinant; tags: N-terminal GST; dsDNA, one strand shown
Chain of ETV5 (P41161 whole entry): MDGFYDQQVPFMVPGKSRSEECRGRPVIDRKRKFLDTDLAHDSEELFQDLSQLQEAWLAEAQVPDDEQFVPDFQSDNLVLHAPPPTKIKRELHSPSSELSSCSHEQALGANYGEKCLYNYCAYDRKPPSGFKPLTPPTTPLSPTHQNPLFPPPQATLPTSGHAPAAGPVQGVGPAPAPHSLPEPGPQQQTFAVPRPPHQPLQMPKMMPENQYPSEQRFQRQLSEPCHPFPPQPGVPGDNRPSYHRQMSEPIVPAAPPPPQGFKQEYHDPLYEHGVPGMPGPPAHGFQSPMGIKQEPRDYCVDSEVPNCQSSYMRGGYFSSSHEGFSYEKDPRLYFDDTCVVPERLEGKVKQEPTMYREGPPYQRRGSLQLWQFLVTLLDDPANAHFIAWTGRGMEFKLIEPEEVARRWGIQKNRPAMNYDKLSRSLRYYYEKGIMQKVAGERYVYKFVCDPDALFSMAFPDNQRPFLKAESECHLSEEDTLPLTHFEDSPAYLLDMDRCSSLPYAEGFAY
Outline: as §1

HSF1 = HSF1 (Homo sapiens, UniProt Q00613 1-529); conditions: protein: recombinant; tags: N-terminal GST; chain copies: 3; dsDNA, one strand shown
Chain of HSF1 (Q00613 whole entry): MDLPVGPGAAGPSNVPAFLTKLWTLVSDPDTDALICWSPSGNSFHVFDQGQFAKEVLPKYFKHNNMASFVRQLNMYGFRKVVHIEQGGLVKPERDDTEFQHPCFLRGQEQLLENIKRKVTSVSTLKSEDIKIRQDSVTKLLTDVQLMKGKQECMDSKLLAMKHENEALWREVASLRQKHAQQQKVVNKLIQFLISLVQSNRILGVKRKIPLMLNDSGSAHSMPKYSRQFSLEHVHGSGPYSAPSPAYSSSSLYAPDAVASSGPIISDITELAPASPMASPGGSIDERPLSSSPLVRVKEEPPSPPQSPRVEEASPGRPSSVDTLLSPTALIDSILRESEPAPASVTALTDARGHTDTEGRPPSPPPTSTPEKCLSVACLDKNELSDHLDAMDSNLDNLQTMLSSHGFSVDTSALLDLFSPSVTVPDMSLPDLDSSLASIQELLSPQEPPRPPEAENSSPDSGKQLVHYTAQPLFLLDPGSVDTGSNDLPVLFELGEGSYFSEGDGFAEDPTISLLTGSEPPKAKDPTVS
Outline: as §1

SPIC = biological target: T2, SPIC (Homo sapiens, UniProt Q8N5J4 1-248); conditions: protein: recombinant; tags: N-terminal GST; dsDNA, one strand shown
T2 sequence: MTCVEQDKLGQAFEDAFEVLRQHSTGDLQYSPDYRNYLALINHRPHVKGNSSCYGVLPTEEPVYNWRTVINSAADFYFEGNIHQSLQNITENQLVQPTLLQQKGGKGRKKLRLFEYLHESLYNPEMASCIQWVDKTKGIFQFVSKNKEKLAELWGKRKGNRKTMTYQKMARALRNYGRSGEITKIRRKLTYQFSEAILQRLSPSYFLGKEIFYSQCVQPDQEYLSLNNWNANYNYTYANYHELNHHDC
Outline: as §1

ELF4 = ELF4 (Homo sapiens, UniProt Q99607 1-663); conditions: protein: recombinant; tags: N-terminal GST; dsDNA, one strand shown
Chain of ELF4 (Q99607 whole entry): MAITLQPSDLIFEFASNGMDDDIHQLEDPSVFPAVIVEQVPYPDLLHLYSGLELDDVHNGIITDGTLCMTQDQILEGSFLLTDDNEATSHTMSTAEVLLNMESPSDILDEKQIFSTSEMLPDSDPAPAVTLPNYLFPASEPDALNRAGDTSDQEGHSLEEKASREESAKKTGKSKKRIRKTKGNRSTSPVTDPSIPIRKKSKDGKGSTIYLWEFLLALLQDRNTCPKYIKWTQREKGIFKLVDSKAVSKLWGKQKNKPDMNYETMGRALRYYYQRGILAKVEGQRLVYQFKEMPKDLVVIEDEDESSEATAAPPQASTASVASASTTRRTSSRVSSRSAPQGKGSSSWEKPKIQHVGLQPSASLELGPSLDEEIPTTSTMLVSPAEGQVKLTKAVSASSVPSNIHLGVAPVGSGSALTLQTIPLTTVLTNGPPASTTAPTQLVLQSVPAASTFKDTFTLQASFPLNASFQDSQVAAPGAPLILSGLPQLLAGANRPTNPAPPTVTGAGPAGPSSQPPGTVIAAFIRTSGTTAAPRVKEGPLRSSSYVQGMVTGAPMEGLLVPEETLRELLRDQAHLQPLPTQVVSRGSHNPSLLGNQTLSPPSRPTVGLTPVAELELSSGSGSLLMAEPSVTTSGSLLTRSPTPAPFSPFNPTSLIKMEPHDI
Outline: as §1

ELK4 = biological target: T3, ELK4 (Homo sapiens, UniProt P28324-2 1-405); conditions: protein: recombinant; tags: N-terminal GST; dsDNA, one strand shown
T3 sequence: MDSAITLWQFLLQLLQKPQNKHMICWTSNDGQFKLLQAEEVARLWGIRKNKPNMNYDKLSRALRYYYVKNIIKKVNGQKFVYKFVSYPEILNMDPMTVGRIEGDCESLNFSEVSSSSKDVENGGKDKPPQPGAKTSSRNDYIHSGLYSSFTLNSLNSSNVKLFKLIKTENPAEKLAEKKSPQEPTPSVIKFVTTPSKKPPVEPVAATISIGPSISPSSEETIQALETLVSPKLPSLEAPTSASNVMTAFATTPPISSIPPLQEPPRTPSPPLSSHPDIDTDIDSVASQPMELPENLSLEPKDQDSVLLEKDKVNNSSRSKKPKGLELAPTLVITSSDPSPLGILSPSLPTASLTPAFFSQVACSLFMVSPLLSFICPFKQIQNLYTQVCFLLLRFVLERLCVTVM
Outline: as §1

ETV2 = biological target: T4, ETV2 (Homo sapiens, UniProt O00321 1-342); conditions: protein: recombinant; tags: N-terminal GST; dsDNA, one strand shown
T4 sequence: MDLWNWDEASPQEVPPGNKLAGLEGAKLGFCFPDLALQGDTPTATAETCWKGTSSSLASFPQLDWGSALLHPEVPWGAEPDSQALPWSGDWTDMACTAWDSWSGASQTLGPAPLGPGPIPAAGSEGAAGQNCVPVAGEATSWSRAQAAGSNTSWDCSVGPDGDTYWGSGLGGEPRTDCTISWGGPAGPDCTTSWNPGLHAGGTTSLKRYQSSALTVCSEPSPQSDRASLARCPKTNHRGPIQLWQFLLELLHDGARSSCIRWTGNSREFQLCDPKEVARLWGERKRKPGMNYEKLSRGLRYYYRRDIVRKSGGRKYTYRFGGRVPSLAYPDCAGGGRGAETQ
Outline: as §1

ELF3 = biological target: T5, ELF3 (Homo sapiens, UniProt P78545 1-371); conditions: protein: recombinant; tags: N-terminal GST; dsDNA, one strand shown
T5 sequence: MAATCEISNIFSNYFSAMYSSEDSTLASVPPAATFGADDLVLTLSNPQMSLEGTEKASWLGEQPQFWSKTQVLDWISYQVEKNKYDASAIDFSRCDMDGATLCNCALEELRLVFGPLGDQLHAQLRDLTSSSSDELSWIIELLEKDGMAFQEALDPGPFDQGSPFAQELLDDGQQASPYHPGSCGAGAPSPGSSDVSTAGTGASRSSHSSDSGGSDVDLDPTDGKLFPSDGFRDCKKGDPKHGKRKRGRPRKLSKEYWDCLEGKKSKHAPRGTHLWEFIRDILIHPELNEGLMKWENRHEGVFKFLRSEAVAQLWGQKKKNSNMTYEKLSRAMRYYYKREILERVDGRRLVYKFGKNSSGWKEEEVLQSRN
Outline: as §1

CRX = CRX (Homo sapiens, UniProt O43186 1-299); conditions: protein: recombinant; tags: N-terminal GST; dsDNA, one strand shown
Chain of CRX (O43186 whole entry): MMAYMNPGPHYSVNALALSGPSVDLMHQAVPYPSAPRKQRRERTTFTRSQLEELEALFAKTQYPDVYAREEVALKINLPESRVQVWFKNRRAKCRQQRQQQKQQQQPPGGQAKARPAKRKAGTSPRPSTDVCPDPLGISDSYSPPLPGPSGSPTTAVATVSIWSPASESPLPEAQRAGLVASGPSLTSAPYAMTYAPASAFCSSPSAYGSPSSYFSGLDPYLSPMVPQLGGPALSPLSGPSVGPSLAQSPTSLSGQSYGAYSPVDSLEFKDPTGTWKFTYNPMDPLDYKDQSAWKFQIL
Outline: as §1

ETV1 = ETV1 (Homo sapiens, UniProt P50549 1-477); conditions: protein: recombinant; tags: N-terminal GST; dsDNA, one strand shown
Chain of ETV1 (P50549 whole entry): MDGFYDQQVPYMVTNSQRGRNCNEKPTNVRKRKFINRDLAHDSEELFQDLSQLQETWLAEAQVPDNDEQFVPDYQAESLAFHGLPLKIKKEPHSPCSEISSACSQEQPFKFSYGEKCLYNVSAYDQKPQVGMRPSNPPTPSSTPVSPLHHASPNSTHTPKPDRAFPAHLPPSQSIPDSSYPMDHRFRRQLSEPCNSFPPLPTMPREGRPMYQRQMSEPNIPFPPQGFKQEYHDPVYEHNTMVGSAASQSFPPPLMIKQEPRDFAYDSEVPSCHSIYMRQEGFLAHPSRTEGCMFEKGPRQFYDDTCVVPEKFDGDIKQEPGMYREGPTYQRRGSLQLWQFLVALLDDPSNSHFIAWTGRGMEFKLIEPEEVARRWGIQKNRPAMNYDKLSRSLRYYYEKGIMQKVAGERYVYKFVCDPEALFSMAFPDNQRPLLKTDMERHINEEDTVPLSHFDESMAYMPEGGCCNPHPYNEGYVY
Outline: as §1

ERF = biological target: T6, ERF (Homo sapiens, UniProt P50548 1-548); conditions: protein: recombinant; tags: N-terminal GST; dsDNA, one strand shown
T6 sequence: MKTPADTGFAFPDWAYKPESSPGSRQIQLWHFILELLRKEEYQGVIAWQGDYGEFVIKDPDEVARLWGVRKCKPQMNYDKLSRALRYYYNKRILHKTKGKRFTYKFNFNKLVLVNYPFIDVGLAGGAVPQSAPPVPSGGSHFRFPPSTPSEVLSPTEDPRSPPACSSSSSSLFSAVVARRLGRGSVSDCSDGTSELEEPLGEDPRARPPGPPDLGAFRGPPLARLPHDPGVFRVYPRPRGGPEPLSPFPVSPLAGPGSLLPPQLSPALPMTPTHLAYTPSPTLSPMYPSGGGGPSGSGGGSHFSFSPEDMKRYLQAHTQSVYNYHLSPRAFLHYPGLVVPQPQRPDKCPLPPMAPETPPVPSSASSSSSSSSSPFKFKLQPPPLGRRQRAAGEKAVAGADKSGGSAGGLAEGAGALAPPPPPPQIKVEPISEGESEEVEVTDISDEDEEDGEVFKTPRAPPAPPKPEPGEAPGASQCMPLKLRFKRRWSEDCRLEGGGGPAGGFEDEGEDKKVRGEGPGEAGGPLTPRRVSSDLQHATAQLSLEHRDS
Outline: as §1

ETV3L = biological target: T7, ETV3L (Homo sapiens, UniProt Q6ZN32 1-361); conditions: protein: recombinant; tags: N-terminal GST; dsDNA, one strand shown
T7 sequence: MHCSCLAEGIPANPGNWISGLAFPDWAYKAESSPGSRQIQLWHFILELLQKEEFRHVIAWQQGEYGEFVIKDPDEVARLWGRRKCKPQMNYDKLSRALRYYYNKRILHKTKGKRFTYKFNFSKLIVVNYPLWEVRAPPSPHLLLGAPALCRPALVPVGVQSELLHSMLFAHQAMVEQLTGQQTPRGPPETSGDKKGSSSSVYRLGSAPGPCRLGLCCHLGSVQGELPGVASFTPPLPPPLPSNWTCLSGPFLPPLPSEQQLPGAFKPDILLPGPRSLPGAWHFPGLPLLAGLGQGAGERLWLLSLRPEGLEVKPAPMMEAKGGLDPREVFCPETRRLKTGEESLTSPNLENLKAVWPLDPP
Outline: as §1

ETS2 = biological target: T8, ETS2 (Homo sapiens, UniProt P15036 1-469); conditions: protein: recombinant; tags: N-terminal GST; dsDNA, one strand shown
T8 sequence: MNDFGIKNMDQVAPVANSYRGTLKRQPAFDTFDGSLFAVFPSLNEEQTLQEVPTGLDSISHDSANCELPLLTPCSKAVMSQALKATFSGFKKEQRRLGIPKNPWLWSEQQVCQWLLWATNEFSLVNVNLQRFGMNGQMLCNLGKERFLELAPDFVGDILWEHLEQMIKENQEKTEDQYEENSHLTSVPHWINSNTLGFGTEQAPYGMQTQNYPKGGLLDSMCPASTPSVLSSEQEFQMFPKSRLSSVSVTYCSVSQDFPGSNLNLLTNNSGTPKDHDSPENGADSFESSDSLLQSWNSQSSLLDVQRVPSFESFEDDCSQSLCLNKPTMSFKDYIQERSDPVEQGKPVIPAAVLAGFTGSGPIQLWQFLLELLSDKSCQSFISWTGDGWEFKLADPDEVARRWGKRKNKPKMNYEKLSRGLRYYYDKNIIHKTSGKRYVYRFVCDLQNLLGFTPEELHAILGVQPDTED
Outline: as §1

SPDEF = biological target: T9, SPDEF (Homo sapiens, UniProt O95238 1-335); conditions: protein: recombinant; tags: N-terminal GST; dsDNA, one strand shown
T9 sequence: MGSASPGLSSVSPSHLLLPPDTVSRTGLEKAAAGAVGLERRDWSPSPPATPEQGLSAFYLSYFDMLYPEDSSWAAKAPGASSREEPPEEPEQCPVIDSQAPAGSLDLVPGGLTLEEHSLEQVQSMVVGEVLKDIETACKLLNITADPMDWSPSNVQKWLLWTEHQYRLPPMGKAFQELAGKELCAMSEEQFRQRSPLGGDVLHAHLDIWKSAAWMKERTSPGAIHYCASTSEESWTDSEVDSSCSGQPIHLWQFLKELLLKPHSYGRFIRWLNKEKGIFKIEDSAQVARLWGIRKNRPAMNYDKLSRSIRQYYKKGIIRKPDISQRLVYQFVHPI
Outline: as §1

ETV7 = biological target: T10, ETV7 (Homo sapiens, UniProt Q9Y603 1-341); conditions: protein: recombinant; tags: N-terminal GST; dsDNA, one strand shown
T10 sequence: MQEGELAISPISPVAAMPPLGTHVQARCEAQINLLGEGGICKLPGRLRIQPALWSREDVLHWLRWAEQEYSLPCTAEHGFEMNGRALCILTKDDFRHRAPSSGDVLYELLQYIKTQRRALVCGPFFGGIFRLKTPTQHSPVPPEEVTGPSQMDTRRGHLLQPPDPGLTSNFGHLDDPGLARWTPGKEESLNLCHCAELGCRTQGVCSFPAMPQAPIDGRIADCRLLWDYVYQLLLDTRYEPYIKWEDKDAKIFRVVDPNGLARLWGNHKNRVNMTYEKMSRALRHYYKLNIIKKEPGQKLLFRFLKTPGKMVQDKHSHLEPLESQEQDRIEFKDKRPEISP
Outline: as §1

ELF5 = biological target: T11, ELF5 (Homo sapiens, UniProt Q9UKW6-2 1-255); conditions: protein: recombinant; tags: N-terminal GST; dsDNA, one strand shown
T11 sequence: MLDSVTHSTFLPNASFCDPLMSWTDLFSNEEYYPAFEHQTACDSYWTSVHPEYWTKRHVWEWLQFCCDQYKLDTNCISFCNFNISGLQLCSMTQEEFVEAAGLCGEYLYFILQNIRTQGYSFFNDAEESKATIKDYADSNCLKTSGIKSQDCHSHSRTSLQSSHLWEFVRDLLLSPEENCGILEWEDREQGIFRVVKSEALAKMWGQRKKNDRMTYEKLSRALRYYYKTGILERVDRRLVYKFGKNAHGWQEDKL
Outline: as §1

ETV3 = biological target: T12, ETV3 (Homo sapiens, UniProt P41162-2 1-143); conditions: protein: recombinant; tags: N-terminal GST; dsDNA, one strand shown
T12 sequence: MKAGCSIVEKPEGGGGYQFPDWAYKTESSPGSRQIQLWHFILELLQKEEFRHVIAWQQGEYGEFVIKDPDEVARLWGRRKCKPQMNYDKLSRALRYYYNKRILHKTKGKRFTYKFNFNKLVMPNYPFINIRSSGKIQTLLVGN
Outline: as §1

ETV6 = ETV6 (Homo sapiens, UniProt P41212 1-452); conditions: protein: recombinant; tags: N-terminal GST; dsDNA, one strand shown
Chain of ETV6 (P41212 whole entry): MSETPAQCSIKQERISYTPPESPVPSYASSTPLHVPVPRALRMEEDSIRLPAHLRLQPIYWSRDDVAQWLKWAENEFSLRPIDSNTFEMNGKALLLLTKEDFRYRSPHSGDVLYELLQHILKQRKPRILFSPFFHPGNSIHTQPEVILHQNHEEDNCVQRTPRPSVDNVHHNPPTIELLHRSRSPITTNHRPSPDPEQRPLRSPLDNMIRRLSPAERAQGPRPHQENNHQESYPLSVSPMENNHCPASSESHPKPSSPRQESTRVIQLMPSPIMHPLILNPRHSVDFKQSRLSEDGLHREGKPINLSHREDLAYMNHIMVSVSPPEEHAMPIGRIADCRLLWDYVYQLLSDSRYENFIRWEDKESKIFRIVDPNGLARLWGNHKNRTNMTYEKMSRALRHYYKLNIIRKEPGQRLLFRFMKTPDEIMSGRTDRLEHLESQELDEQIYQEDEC
Outline: as §1

ATTCAT
binding signal (FEV): 1.11 fold enrichment (6-mer frequency, TF over GST control) | binding signal (ETV5): 1.21 fold enrichment (6-mer frequency, TF over GST control) | binding signal (HSF1): 1.12 fold enrichment (6-mer frequency, TF over GST control) | binding signal (SPIC): 1.24 fold enrichment (6-mer frequency, TF over GST control) | binding signal (ELF4): 1.17 fold enrichment (6-mer frequency, TF over GST control) | binding signal (ELK4): 1.18 fold enrichment (6-mer frequency, TF over GST control) | binding signal (ETV2): 1.15 fold enrichment (6-mer frequency, TF over GST control) | binding signal (ELF3): 1.22 fold enrichment (6-mer frequency, TF over GST control) | binding signal (CRX): 1.16 fold enrichment (6-mer frequency, TF over GST control) | binding signal (ETV1): 1.18 fold enrichment (6-mer frequency, TF over GST control) | binding signal (ERF): 1.14 fold enrichment (6-mer frequency, TF over GST control) | binding signal (ETV3L): 1.27 fold enrichment (6-mer frequency, TF over GST control) | binding signal (ETS2): 1.13 fold enrichment (6-mer frequency, TF over GST control) | binding signal (SPDEF): 1.07 fold enrichment (6-mer frequency, TF over GST control) | binding signal (ETV7): 1.18 fold enrichment (6-mer frequency, TF over GST control) | binding signal (ELF5): 1.1 fold enrichment (6-mer frequency, TF over GST control) | binding signal (ETV3): 1.19 fold enrichment (6-mer frequency, TF over GST control) | binding signal (ETV6): 1.11 fold enrichment (6-mer frequency, TF over GST control)
